This note sets out measurements from publication PMC7862700, “An all-to-all approach to the identification of sequence-specific readers for epigenetic DNA modifications on cytosine”.

Holding throughout (assay): DAPPL (digital affinity profiling via proximity ligation, sequencing); 10 mM Tris-HCl pH 7.5, 50 mM NaCl, 1 mM DTT, 4% glycerol, room temperature, 30 min; GST-TFs on glutathione beads, 16-mer random dsDNA library, 0.1% formaldehyde crosslink after washing; high values mean tight binding
One test concerns the target T1, FLI1 (Homo sapiens, UniProt Q01543 1-452).
T1 sequence: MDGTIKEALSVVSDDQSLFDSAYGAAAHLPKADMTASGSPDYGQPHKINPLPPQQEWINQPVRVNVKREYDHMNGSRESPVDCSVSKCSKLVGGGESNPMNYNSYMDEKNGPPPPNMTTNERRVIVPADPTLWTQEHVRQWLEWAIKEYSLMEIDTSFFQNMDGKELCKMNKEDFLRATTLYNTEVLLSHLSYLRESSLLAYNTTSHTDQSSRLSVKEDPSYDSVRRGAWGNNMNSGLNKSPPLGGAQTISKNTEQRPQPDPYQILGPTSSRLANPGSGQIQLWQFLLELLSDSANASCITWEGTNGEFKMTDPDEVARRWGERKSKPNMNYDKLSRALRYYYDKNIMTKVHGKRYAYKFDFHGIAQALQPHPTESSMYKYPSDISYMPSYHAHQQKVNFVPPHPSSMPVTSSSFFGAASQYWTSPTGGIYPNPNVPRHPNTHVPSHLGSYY
To be noted: protein: recombinant; tags: N-terminal GST; dsDNA, one strand shown. A digest of the protocol: (§1)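 Sequencing on an Illumina NextSeq500 followed washing, crosslinking with 0.1% formaldehyde, proximity ligation (BsaI/T4 ligase, 1 h, 37 °C) and PCR amplification of pools that had been incubated for 30 min at room temperature with 200 nmole of a random double-stranded 16-mer DNA library in Tris/NaCl/DTT/glycerol buffer. Each pool held DNA-barcoded human transcription factors, expressed in yeast as GST fusions and captured on glutathione beads, plus a tag-only sample. Binding signal is a hexamer's read frequency for a factor divided by its frequency in the tag-only sample.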

A further test addresses T2, ELK1 (Homo sapiens, UniProt P19419 1-428).
T2 sequence: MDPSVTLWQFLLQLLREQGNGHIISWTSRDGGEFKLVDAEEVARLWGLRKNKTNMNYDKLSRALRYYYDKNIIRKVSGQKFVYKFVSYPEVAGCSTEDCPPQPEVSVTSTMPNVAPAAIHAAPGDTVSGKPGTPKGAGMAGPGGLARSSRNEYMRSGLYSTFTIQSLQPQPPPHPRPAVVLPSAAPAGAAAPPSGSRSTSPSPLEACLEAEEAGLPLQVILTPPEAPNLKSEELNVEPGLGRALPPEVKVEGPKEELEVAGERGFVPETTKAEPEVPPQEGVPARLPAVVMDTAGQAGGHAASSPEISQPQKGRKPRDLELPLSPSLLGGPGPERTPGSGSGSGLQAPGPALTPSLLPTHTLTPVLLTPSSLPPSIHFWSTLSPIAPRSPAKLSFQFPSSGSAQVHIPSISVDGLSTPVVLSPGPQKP
As to conditions: protein: recombinant; tags: N-terminal GST; dsDNA, one strand shown. A digest of the protocol: as §1

The next test concerns the target ELF1 (Homo sapiens, UniProt P32519 1-619). As to conditions: protein: recombinant; tags: N-terminal GST; dsDNA, one strand shown. The gist of the method: as §1
In another test the target is T3, EHF (Homo sapiens, UniProt Q9NZC4 1-300).
T3 sequence: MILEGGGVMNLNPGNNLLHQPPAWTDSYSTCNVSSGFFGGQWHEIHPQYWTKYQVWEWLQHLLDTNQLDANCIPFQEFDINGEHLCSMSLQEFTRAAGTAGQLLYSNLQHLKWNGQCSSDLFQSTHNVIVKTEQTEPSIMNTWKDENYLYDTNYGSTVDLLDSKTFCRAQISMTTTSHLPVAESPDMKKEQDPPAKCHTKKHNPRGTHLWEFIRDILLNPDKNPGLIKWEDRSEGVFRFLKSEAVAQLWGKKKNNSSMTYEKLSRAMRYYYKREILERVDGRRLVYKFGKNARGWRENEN
As to conditions: protein: recombinant; tags: N-terminal GST; dsDNA, one strand shown. A digest of the protocol:
as §1

The target in the next test is SPI1 (Homo sapiens, UniProt P17947 1-270). As to conditions: protein: recombinant; tags: N-terminal GST; dsDNA, one strand shown. A digest of the protocol: as §1
A further test has as its target T4, FEV (Homo sapiens, UniProt Q99581 1-238).
T4 sequence: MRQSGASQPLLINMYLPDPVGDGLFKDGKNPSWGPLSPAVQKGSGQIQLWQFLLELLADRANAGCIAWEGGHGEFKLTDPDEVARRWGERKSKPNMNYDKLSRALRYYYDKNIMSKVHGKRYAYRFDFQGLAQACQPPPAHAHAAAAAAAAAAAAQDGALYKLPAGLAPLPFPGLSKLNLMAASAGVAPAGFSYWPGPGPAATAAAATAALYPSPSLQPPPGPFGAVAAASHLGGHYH
As to conditions: protein: recombinant; tags: N-terminal GST; dsDNA, one strand shown. A digest of the protocol: as §1

The target of the next test is ETV5 (Homo sapiens, UniProt P41161 1-510). As to conditions: protein: recombinant; tags: N-terminal GST; dsDNA, one strand shown. A digest of the protocol: as §1
In a further test the target is HSF1 (Homo sapiens, UniProt Q00613 1-529). As to conditions: protein: recombinant; tags: N-terminal GST; chain copies: 3; dsDNA, one strand shown. The gist of the method: as §1
Another test addresses T5, SPIC (Homo sapiens, UniProt Q8N5J4 1-248).
T5 sequence: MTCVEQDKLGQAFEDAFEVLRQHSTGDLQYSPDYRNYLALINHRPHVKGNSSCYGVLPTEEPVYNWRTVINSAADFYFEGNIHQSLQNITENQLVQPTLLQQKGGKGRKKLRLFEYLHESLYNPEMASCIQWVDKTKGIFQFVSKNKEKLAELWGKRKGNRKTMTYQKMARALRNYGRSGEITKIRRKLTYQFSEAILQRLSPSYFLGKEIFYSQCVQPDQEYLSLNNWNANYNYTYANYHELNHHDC
As to conditions: protein: recombinant; tags: N-terminal GST; dsDNA, one strand shown. A digest of the protocol:
as §1

The target in the next test is ELF4 (Homo sapiens, UniProt Q99607 1-663). To be noted: protein: recombinant; tags: N-terminal GST; dsDNA, one strand shown. A digest of the protocol: as §1
A further test concerns the target T6, ELK4 (Homo sapiens, UniProt P28324-2 1-405).
T6 sequence: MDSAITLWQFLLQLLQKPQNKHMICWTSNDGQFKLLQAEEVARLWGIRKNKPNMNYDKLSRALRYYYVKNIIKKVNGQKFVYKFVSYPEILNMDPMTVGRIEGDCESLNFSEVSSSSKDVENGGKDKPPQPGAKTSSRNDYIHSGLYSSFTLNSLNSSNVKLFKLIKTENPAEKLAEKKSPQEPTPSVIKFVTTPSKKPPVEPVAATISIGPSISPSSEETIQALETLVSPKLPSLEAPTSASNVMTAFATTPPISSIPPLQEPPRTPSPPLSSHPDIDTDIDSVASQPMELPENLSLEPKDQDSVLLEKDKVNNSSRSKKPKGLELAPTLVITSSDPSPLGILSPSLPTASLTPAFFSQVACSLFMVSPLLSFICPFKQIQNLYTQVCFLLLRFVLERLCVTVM
As to conditions: protein: recombinant; tags: N-terminal GST; dsDNA, one strand shown. A digest of the protocol:
as §1

For the next test, the target named is T7, ETV2 (Homo sapiens, UniProt O00321 1-342).
T7 sequence: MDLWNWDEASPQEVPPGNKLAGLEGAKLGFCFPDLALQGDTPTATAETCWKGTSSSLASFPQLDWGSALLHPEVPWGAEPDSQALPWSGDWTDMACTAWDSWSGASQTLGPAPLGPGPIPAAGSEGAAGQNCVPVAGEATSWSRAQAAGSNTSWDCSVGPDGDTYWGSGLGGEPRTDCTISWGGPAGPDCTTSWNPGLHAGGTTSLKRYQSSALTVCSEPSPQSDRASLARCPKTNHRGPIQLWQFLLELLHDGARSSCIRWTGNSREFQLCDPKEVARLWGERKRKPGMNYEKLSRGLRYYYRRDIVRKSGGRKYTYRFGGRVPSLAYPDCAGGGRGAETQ
To be noted: protein: recombinant; tags: N-terminal GST; dsDNA, one strand shown. The gist of the method:
as §1

A further test deals with T8, ELF3 (Homo sapiens, UniProt P78545 1-371).
T8 sequence: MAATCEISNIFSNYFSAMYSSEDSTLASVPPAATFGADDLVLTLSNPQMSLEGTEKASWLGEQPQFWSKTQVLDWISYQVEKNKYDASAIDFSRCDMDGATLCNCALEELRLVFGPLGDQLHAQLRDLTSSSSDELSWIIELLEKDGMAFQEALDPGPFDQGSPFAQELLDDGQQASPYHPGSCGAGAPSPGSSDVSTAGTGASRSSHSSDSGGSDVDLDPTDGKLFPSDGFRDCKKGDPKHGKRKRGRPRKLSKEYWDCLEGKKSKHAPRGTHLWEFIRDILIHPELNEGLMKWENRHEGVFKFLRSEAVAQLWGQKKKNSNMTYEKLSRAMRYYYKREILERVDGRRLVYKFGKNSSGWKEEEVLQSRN
To be noted: protein: recombinant; tags: N-terminal GST; dsDNA, one strand shown. A digest of the protocol: as §1

In another test the target is ETV1 (Homo sapiens, UniProt P50549 1-477). As to conditions: protein: recombinant; tags: N-terminal GST; dsDNA, one strand shown. The gist of the method:
as §1

Sequence of ELF4 (Q99607 whole entry): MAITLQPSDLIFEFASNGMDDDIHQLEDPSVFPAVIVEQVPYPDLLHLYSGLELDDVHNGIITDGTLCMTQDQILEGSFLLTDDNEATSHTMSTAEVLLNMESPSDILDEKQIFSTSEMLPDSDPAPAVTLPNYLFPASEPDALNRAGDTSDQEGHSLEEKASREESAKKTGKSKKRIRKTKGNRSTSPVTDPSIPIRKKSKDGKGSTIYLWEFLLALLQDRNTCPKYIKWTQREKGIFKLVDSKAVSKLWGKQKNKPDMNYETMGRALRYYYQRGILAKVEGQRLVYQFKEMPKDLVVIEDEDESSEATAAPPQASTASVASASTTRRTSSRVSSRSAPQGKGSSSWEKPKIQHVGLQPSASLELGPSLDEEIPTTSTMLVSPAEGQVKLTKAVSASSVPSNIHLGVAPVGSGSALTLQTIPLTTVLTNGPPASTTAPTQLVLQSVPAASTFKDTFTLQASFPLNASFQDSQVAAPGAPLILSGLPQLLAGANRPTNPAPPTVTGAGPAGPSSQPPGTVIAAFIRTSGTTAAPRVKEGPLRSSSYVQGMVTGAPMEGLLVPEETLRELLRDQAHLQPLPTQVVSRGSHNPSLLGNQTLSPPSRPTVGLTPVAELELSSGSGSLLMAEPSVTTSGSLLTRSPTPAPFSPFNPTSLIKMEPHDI
Sequence of ETV1 (P50549 whole entry): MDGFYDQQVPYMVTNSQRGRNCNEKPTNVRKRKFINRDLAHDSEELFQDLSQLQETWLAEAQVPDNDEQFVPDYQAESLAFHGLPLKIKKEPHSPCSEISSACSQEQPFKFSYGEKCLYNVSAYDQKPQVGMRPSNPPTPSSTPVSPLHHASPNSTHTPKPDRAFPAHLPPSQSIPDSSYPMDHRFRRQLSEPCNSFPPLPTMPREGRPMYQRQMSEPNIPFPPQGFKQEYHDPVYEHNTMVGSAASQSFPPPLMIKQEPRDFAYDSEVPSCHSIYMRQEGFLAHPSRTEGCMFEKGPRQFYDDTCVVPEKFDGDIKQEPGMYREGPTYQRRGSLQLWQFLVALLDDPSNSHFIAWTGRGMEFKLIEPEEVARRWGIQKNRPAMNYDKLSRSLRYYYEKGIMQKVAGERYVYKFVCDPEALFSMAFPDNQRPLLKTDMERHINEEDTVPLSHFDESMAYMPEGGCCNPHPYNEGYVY
Sequence of ETV5 (P41161 whole entry): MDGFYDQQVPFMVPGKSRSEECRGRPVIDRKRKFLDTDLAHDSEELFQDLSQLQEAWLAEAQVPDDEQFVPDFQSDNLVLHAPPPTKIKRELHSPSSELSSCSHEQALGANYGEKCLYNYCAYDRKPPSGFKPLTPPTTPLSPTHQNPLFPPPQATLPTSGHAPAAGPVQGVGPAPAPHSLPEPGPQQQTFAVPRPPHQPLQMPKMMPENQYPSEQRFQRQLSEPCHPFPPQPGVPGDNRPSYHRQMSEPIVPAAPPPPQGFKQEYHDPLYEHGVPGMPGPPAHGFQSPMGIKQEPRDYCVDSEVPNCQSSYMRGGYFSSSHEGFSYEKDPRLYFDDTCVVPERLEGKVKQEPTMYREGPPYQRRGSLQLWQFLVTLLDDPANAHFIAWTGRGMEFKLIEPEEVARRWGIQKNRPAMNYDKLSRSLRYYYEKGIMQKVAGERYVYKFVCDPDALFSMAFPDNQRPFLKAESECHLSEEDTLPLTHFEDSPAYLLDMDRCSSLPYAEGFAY
Sequence of ELF1 (P32519 whole entry): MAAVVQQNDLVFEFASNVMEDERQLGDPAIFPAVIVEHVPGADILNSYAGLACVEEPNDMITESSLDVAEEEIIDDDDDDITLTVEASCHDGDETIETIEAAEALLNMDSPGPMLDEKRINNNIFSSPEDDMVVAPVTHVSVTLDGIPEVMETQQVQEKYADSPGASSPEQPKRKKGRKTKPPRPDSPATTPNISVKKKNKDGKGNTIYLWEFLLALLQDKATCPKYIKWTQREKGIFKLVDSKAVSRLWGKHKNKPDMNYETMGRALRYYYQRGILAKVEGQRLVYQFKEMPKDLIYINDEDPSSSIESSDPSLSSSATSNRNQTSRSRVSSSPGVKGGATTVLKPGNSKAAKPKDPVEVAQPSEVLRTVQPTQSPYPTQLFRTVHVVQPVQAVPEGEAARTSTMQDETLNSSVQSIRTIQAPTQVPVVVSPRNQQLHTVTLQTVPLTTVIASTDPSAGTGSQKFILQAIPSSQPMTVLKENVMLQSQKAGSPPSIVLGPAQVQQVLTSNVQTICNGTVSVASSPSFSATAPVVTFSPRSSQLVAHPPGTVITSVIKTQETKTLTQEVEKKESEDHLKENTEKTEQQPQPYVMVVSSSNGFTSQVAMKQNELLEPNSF
Sequence of HSF1 (Q00613 whole entry): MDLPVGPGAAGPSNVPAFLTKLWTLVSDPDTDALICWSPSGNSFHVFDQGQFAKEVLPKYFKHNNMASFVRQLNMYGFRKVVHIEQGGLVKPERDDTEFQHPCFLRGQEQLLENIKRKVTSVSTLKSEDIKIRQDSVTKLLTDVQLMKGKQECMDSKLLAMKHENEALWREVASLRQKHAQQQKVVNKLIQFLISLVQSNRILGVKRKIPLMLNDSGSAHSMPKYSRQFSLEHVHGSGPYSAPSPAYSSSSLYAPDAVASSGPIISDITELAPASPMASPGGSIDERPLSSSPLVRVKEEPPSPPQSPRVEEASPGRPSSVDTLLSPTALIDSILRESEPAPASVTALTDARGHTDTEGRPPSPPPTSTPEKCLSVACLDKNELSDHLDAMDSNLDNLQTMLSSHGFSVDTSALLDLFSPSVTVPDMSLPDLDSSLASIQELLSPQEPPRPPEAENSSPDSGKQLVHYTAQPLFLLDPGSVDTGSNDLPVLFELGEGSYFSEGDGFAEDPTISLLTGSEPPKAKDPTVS

On to TGAAAA, for which the binding signal with FLI1 is 1.06 fold enrichment (6-mer frequency, TF over GST control); in the test with ELK1 it was 1.03 fold enrichment (6-mer frequency, TF over GST control); with ELF1, 1.04 fold enrichment (6-mer frequency, TF over GST control); with EHF it was 1.08 fold enrichment (6-mer frequency, TF over GST control); with SPI1, 1.23 fold enrichment (6-mer frequency, TF over GST control); in the test with FEV, 1.06 fold enrichment (6-mer frequency, TF over GST control). The binding signal with ETV5 is 1.02 fold enrichment (6-mer frequency, TF over GST control); with HSF1, 1.14 fold enrichment (6-mer frequency, TF over GST control); in the test with SPIC, 1.11 fold enrichment (6-mer frequency, TF over GST control); with ELF4, 1.11 fold enrichment (6-mer frequency, TF over GST control); with ELK4 it was 1.08 fold enrichment (6-mer frequency, TF over GST control); with ETV2 it was 1.08 fold enrichment (6-mer frequency, TF over GST control). Further, the binding signal in the test with ELF3 was 1.08 fold enrichment (6-mer frequency, TF over GST control); with ETV1, 1.01 fold enrichment (6-mer frequency, TF over GST control).
